Experimental data published in PubChem BioAssay (Tox21).
Inconclusive results are not listed. Active and inactive are the calls of the source. Unless noted, calls follow the shape of the dose curve; as a rule, active = well fitted curve in the direction sought with a large enough effect in the repeat runs; inconclusive = weak or mixed curves; inactive = no such curve, though single readings can be large; an effect the other way counts as inactive or inconclusive.

How the values were obtained:
[1] = qHTS assay for small molecule agonists of the p53 signaling pathway (AID 651631; calls by dose curve; also: nearly all actives have a fitted effect of over 15% in size); conditions: HCT-116 p53RE-bla reporter, beta-lactamase FRET ratio, 16 h; series mostly up to 73.3 µM
In short: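 HCT-116 cells carrying a stable p53 response element–beta-lactamase reporter were plated, rested 5 h at 37 °C, then exposed to compound in DMSO for 16 h at 37 °C; reporter activity was read as FRET substrate fluorescence after 2 h at room temperature.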

[2] = qHTS assay for small molecules that induce genotoxicity in human embryonic kidney cells expressing luciferase-tagged ATAD5 (AID 651632); conditions: HEK293T ATAD5-luciferase induction, 16 h; series mostly up to 83.3 µM; also: nearly all actives have a fitted effect of over 15% in size
In short: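 Increased luciferase signal from ATAD5-tagged reporter cells indicates DNA-damage-driven ATAD5 induction. HEK293T cells are treated for 16 hr at 37C before detection with Amplite.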

[3] = qHTS assay for small molecule agonists of the p53 signaling pathway - cell viability (AID 651633; calls by dose curve; also: nearly all actives have a fitted effect of over 30% in size); conditions: p53RE-bla HCT-116 viability, ATP luminescence, 16 h; series mostly up to 83.3 µM
In short: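 p53RE-bla cells were treated with compound for 16 hours at 37 C. Cytotoxicity was then measured as CellTiter-Glo luminescence after 30 min at room temperature.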

[4] = qHTS assay for small molecules that induce genotoxicity in human embryonic kidney cells expressing luciferase-tagged ATAD5 - cell viability (AID 651634; calls by dose curve; also: nearly all actives have a fitted effect of over 25% in size); conditions: HEK293T ATAD5-luc cells viability, CellTiter-Fluor, 15.5 h; series mostly up to 83.3 µM
In short: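 Cytotoxicity counterscreen in HEK293T cells bearing an ATAD5-luciferase reporter: live-cell protease activity measured by CellTiter-Fluor fluorescence after 15.5 hr compound exposure.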

[5] = qHTS assay for small molecule disruptors of the mitochondrial membrane potential - cell viability (AID 720634; calls by dose curve;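 also: human HepG2 liver cancer cells; nearly all actives have a fitted effect of over 20% in size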); conditions: HepG2 viability, ATP luminescence (CellTiter-Glo), 1 h; series mostly up to 83.2 µM
In short: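 After overnight attachment at 37 C, HepG2 cells received compound or DMSO vehicle for 1 hr. Viability is then taken from ATP-driven luminescence following a 30 min room-temperature CellTiter-Glo step.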

[6] = qHTS assay to test for compound auto fluorescence at 590 nm (red) in HepG2 cells (AID 720674); conditions: HepG2 autofluorescence, red 540/590 nm, 1 h; series mostly up to 91.3 µM
In short: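 HepG2 cells, 2,000 per well in MEM with 10% FBS, attached overnight at 37 C, then got 23 nL compound or DMSO. After 1 hr at 37 C, 5% CO2, red fluorescence was read at 540/590 nm against Rose Bengal sodium as reference.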

[7] = qHTS assay to test for compound auto fluorescence at 535 nm (green) in HepG2 cells (AID 720675); conditions: green autofluorescence 485/535 nm, 1 h; series mostly up to 91.3 µM
[8] = qHTS assay to test for compound auto fluorescence at 460 nm (blue) in HEK293 cells (AID 720678); conditions: blue autofluorescence 405/460 nm; series mostly up to 91.3 µM
In short: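 Blue-channel (Ex/Em 405/460 nm) intensity measured in HEK293 cultures after overnight compound exposure at 37C; signal expressed relative to triamterene. Cells plated 2,000 per well in 10% dialyzed FBS medium and allowed 4-5 hr to attach.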

[9] = qHTS assay to test for compound auto fluorescence at 590 nm (red) in HEK293 cells (AID 720679); conditions: red autofluorescence 540/590 nm; series mostly up to 91.3 µM
In short: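 Red-channel autofluorescence (Ex/Em 540/590 nm; Rose Bengal sodium reference) was measured after overnight 37C, 5% CO2 exposure of attached HEK293 cells, 2,000 per well in medium with 10% dialyzed FBS.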

[10] = qHTS assay to test for compound auto fluorescence at 535 nm (green) in HEK293 cells (AID 720680); conditions: green autofluorescence 485/535 nm; series mostly up to 91.3 µM
[11] = qHTS assay to test for compound auto fluorescence at 460 nm (blue) in HEK293 cell free culture (AID 720681); conditions: cell-free medium, autofluorescence 405/460 nm (blue); series mostly up to 91.3 µM
In short: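 Compounds were added to cell-free DMEM with 10% FBS and fluorescence read directly. The blue channel used 405 nm excitation and 460 nm emission, with triamterene as the reference fluorophore.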

[12] = qHTS assay to test for compound auto fluorescence at 535 nm (green) in HEK293 cell free culture (AID 720682); conditions: cell-free medium, green autofluorescence 485/535 nm; series mostly up to 91.3 µM
In short: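 Read-out: 485/535 nm fluorescence intensity, calibrated against fluorescein. Medium only (DMEM + 10% FBS, no cells); test compound or DMSO vehicle added by pintool before plate reading.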

[13] = qHTS assay to test for compound auto fluorescence at 590 nm (red) in HEK293 cell free culture (AID 720683); conditions: cell-free medium autofluorescence, Ex540/Em590 red; series mostly up to 91.3 µM
In short: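 Cell-free wells of DMEM with 10% FBS received compound, and intrinsic fluorescence was read at excitation/emission 540/590 nm. Values expressed as equivalence to Rose Bengal sodium.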

[14] = qHTS assay to test for compound auto fluorescence at 460 nm (blue) in HepG2 cell free culture (AID 720685); conditions: Cell-free culture medium, blue autofluorescence 405/460 nm; series mostly up to 91.3 µM
In short: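 Compound (23 nL) or DMSO pinned into cell-free MEM with 10% FBS; blue fluorescence read at 405/460 nm excitation/emission, expressed as auto-fluorescence equivalency to triamterene.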

[15] = qHTS assay to test for compound auto fluorescence at 535 nm (green) in HepG2 cell free culture (AID 720686); conditions: Cell-free medium, green autofluorescence 485/535 nm; series mostly up to 91.3 µM
[16] = qHTS assay to test for compound auto fluorescence at 460 nm (blue) in HepG2 cells (AID 720687); conditions: autofluorescence 405/460 nm, 1 h; series mostly up to 91.3 µM
In short: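 HepG2 cells in MEM with 10% FBS, attached overnight at 37 C, were exposed to compound or DMSO for 1 hr at 37 C, 5% CO2. Blue fluorescence was read at 405/460 nm, with triamterene as reference fluorophore.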

[17] = biological target: Glucocorticoid receptor (Homo sapiens) (UniProt P04150); experiment: qHTS assay to identify small molecule agonists of the glucocorticoid receptor (GR) signaling pathway (AID 720691; active = well fitted activation curve with a large enough effect in the signal ratio in the repeat runs, not every such curve was filed as active; the % refers to the signal ratio); conditions: GR-bla HeLa, beta-lactamase reporter ratio, 18 h; series mostly up to 62.4 µM
Glucocorticoid receptor (Homo sapiens), sequence (P04150 whole entry, looked up): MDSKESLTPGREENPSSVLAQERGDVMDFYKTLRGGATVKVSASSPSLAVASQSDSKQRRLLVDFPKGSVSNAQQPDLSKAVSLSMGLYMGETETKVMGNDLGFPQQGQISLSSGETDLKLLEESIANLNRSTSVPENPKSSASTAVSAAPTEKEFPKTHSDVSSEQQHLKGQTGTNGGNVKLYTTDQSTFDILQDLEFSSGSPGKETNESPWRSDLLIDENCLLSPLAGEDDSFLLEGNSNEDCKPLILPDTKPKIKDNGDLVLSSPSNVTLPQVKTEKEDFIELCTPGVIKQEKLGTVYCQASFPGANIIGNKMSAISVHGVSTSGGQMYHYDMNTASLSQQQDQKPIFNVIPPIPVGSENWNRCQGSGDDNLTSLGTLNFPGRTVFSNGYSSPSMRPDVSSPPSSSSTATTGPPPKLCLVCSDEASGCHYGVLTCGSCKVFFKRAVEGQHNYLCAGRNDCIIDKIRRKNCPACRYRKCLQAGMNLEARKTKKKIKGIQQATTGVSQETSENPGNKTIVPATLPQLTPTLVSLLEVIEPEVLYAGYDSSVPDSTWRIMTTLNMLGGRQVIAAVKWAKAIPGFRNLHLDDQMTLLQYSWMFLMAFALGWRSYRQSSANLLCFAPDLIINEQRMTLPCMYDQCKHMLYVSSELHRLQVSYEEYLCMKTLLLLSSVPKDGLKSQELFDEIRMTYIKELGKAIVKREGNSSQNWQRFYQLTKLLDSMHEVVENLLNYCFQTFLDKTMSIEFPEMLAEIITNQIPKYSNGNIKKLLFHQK
In short: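 Agonist mode in a HeLa line carrying a GRE-controlled beta-lactamase reporter. Compounds act for 18 h at 37 C before a 2 h room-temperature FRET substrate step and fluorescence reading.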

[18] = biological target: Glucocorticoid receptor (Homo sapiens) (UniProt P04150); experiment: qHTS assay to identify small molecule antagonists of the glucocorticoid receptor (GR) signaling pathway (AID 720692; active = well fitted inhibition curve with a large enough effect in the signal ratio in the repeat runs, not every such curve was filed as active; the % refers to the signal ratio); conditions: GR-bla HeLa, beta-lactamase FRET ratio, dexamethasone-stimulated, 18 h; series mostly up to 58.5 µM
In short: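 Cells plated, rested 4 h at 37 C/5% CO2; compounds in DMSO pin-transferred; dexamethasone added to 5 nM final; 18 h at 37 C; B/G FRET substrate added, 2 h room temperature; fluorescence measured.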

[19] = qHTS assay to test for compound auto fluorescence at 590 nm (red) in HepG2 cell free culture (AID 720684); conditions: cell-free medium autofluorescence, red 540/590 nm; series mostly up to 91.3 µM
In short: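 Compound was pinned into wells holding MEM with 10% FBS and no cells, and red fluorescence was read at Ex/Em 540/590 nm. Signal is expressed as auto fluorescence equivalency relative to Rose Bengal sodium.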

Measured: Potency

CC(C)N(C)C
not listed: [19]
inactive: all other assays above

CCSC(=O)N(CC)CC
not listed: [19]
inactive: all other assays above

CCC(C)(C)C(=O)O
not listed: [11]
inactive: all other assays above

CC[C@H]1OC(=O)[C@H](C)[C@@H](O[C@H]2C[C@@](C)(OC)[C@@H](O)[C@H](C)O2)[C@H](C)[C@@H](O[C@@H]2O[C@H](C)C[C@H](N(C)C)[C@H]2O)[C@](C)(O)C[C@@H](C)CN(C)[C@H](C)[C@@H](O)[C@]1(C)O
not listed: [17] | [18]
inactive: all other assays above

CCCCCCC(O)CCOC(C)=O (stereo not given)
not listed: [17] | [18]
inactive: all other assays above

CC1=CC[C@@]23C[C@@H]1C(C)(C)[C@@H]2CC[C@H]3C
not listed: [11] | [19]
inactive: all other assays above

CNCc1ccc(NC(=O)c2c[nH]c3c2C(=O)CCC3)cc1
not listed: [18]
inactive: all other assays above

O=C(NC(Cc1cc(=O)[nH]c2ccccc12)C(=O)O)c1ccc(Cl)cc1 (stereo not given)
not listed: [18] | [19]
inactive: all other assays above
